Data published in the supplement of paper PMC6555819.

Key:
Experiment in all cases: PBM binding z-score (relative to random genomic background probes); higher = stronger binding; sequences stand for … in GC…GCGATTGACAGCGTAGAATGAAGG
[1] = system: RARb homodimer (NR concentration 270 nM)
Procedure, shortened: (§1)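 Custom Agilent 4×180K protein-binding microarrays carried double-stranded probes, each with a 34-nt variable region. These regions held direct-repeat seeds, single-nucleotide variants, half-site ablations and random human genomic background sequences. Ligand-free nuclear receptor dimers were incubated on the arrays for 1 h, antibodies against each partner (one per run) detected binding, and scanned fluorescence was regression-normalized. Binding z-scores take the random background probes as reference.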

[2] = system: RARg:RXRa (NR concentration 270 nM, RXRa partner concentration 90 nM)
Procedure, shortened: as §1

[3] = system: RARg homodimer (NR concentration 270 nM)
Procedure, shortened: as §1

[4] = system: RXRa DBDmut IVT, anti-RXR (DBD mutation: RXRa K156A/R161A, NR concentration 90 nM)
Procedure, shortened: as §1

[5] = system: RXRa homodimer (NR concentration 180 nM)
Procedure, shortened: as §1

[6] = system: THRa:RXRa (NR concentration 90 nM, RXRa partner concentration 90 nM)
Procedure, shortened: as §1

[7] = system: THRa homodimer (NR concentration 90 nM)
Procedure, shortened: as §1

[8] = system: VDR homodimer (NR concentration 270 nM)
Procedure, shortened: as §1

Sequence | PBM binding z-score [1] | PBM binding z-score [2] | PBM binding z-score [3] | PBM binding z-score [4] | PBM binding z-score [5] | PBM binding z-score [6] | PBM binding z-score [7] | PBM binding z-score [8]
CCTAGCAGGCCAGGGTCATTCAAGCATTTCGCTT | 2.54 | 2.93 | 1.89 | 1.62 | 3.35 | 2.93 | 0.719 | 2.77
GCAGCTAGGTCAGGTTGGTCAGCTAACGGGTACG | 2.83 | 2.31 | 3.77 | 0.319 | 1.04 | 1.57 | 0.4 | 0.351
CAAACTAGGTCAAAAGTCAAAGTCGAGCCAACCA | 2.64 | 4.67 | 4.23 | 1.61 | 5.2 | 2.55 | 0.407 | 0.387
ATCGCAAGGTCGAGGTGAGTATAGAGAAAGGGAA | 1.76 | 2.55 | 2.56 | 0.563 | 2.35 | 2.62 | 0.694 | 0.322
CCGAGTAGGTTATGGGGTATTCAGGCAACGGTGA | 0.841 | 0.46 | 0.562 | 0.0146 | 0.873 | 0.963 | 1.05 | 0.274
CCGGACAGGTGAGAAGGTAACTCAGCCTCGATTA | 0.613 | 0.4 | 0.787 | -0.0237 | 0.117 | 0.16 | 0.35 | -0.222
ATAGGTAGGTTACATCCGGGTCATTCAGGCTATG | 2.84 | 3.6 | 2.45 | 0.326 | 2.96 | 3.77 | 2.45 | 3.59
GATACATGGTCAGCTAGAGGCCAGAGTATGGAAA | 0.679 | 1.39 | 0.818 | -0.556 | 0.128 | -0.168 | -1.01 | -0.418
GCTGCTTGGTCAACTGATGGTCAGCTAAAGCTCG | 0.641 | 0.828 | 0.795 | 0.0652 | -0.182 | -0.283 | -0.699 | -1.25
TCTTGTAGATCAAGCAGGTTGAGAAAGCCTGAGT | -0.543 | -0.355 | -0.321 | 0.479 | -0.0549 | 0.0431 | -0.698 | -0.0523
ATCTCTAGGTAAGACTCAGTTCAGAGAAGAACGC | 0.397 | 0.254 | 0.549 | 0.3 | -0.0317 | 0.761 | 0.645 | 1.12
CCAGACAGGTGAGAACGTAACTCAGCCTCGATTA | 0.118 | 0.404 | 0.33 | 0.242 | 0.378 | -0.0328 | 0.361 | 0.202
TCGAGTAGGTTAGTCGGGGCATTCTGCCAACATA | 0.157 | -0.242 | -0.393 | 0.374 | -0.128 | 0.983 | -0.375 | 0.287
TAGCCTAGGTCATTCAGGGGCGAGTATAGAAAGC | 2.77 | 4.27 | 3.93 | 2.29 | 2.79 | 4.54 | 0.866 | 1.68
ATCGAAAAGTCGTGAGGTGAGTATACAGAAAGGC | 0.17 | 0.561 | 0.564 | -0.691 | 0.466 | 1.68 | 1.14 | -0.0663
ACAGACAGGTGAGTGAGGGTAACTCAGCTGGACG | 0.68 | 0.525 | 0.533 | -0.362 | 0.572 | 1.63 | 0.184 | 0.0737
CCTATTAGTTGACCATAAGAGCAACCGAAGCTCG | 0.851 | 0.678 | 0.927 | 0.811 | 0.6 | 0.468 | 0.721 | 1.03
TTATATAGGTAAATGCTAGGTGAAAGTCCGATCT | 0.66 | 0.442 | 0.423 | 0.585 | 0.781 | 1.62 | 0.619 | 0.705
TCTTGTAGATCTGCAGGTTAAGAAAGCTGGCCAA | 0.11 | -0.162 | -0.524 | 0.681 | 0.267 | 0.319 | -0.531 | -0.245
ATATGTAGGTTATCGGGTCATTCTGTTTGCGCAT | 2.91 | 3.37 | 2.21 | 1.77 | 3.44 | 3.38 | 2.96 | 3.53
TCAGACAGGAGAAGGTAACTCAGGTACGCAGTCG | -0.2 | 0.286 | 0.356 | 1.23 | 0.47 | 0.913 | 0.177 | -0.0806
CCAGACAGGTGAGAAGGTAACTCAACCTCGATTA | 0.715 | 0.716 | 0.698 | 0.0591 | 0.59 | 0.724 | 0.31 | -0.0105
CCAGACAAGTGAAAGGTAACTCAGTCTGGTACGC | 0.344 | 0.201 | 0.303 | 0.272 | 0.604 | 0.291 | -0.287 | 0.0715
TCGAGTAGGTTAGTCGGGGCATTCAGCCAACATA | 0.309 | -0.257 | -0.115 | 0.217 | -0.227 | 0.885 | -0.0985 | 0.0153
TAGACTAGGTCATGGGCCAGTATACCACGCGAAC | 2.68 | 3.79 | 4.47 | -0.0129 | 2.96 | 2.73 | 0.989 | 0.435
ATCGAAAGGTCGAGGTGAGAATAGAGAAAGGGAA | 2.77 | 4.3 | 4.7 | 0.437 | 4.86 | 2.73 | 0.58 | -0.0619
CCTCGGAGGATAGAAGGTCAGAGCTGTCCGCTTT | 2.9 | 2.17 | 2.05 | -0.11 | 1.52 | 1.66 | -0.386 | -0.101
AGTCAAAGTTCATCTAGGTTACGTAAGATATGCT | 4.3 | 5.85 | 6.39 | 4.52 | 5.4 | 3.45 | 0.553 | 6.02
